Test results reported in PubChem BioAssay (EPA / NIEHS).
Records with an inconclusive call do not appear. Activity calls are given as the source filed them. The calls were made as follows, unless noted: active = hit-call score of the fitted dose curve at least 0.9, where 1 is the maximum; inconclusive = response in the unintended direction; inactive = score below 0.9.

Read-out: Intercellular Adhesion Molecule 1 (ICAM1), ICAM1 (gene 3383)
Assay: BSK_3C_ICAM1: BioMAP Diversity Plus: 3C Assay for Intercellular Adhesion Molecule 1 (ICAM1) Biomarker Activity (AID 2283003; active = hit-call score of the fitted dose curve at least 0.9, where 1 is the maximum; inactive = score below 0.9)
Conditions: primary human endothelial cells (HUVEC); actives raise or lower the signal
Summary of the method: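 Human vascular endothelial primary cells, 3C conditions, 24 h treatment. ICAM-1 by ELISA.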

AC50, active:
CCCCCCCCCCC1CO1 (configuration not stated) 36.2 µM
CC(C)CC(=O)CC(C)CC(C)C (configuration not stated) 35.2 µM

outcome, inactive:
Cc1cccnc1
CN(C)CCC(c1ccc(Cl)cc1)c1ccccn1 (configuration not stated)

Read-out: not listed separately
Assay: BSK_3C_Proliferation: Cell Proliferation Assessment in the BioMAP Diversity Plus: 3C Assay (AID 2283006; active = hit-call score of the fitted dose curve at least 0.9, where 1 is the maximum; inactive = score below 0.9;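 as to AC50: potency may reflect either rise or fall in cell number versus DMSO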)
Conditions: primary human endothelial cells (HUVEC)
Summary of the method: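 Proliferation of human vascular endothelial primary cells after 48 h dosing, quantified as SRB-stained protein at 560 nm relative to DMSO.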

AC50, active:
CCCCCCCCCCC1CO1 (configuration not stated) 14.7 µM
CC(C)CC(=O)CC(C)CC(C)C (configuration not stated) 36.6 µM

outcome, inactive:
Cc1cccnc1
CN(C)CCC(c1ccc(Cl)cc1)c1ccccn1 (configuration not stated)

Target: Peroxisome proliferator-activated receptor gamma (Homo sapiens) (UniProt P37231)
Assay: ATG_PPARg_TRANS: Attagene TRANS-FACTORIAL HepG2 Assay for human Peroxisome Proliferator-activated Receptor-gamma (PPARg) (AID 2283007)
Conditions: not given
Summary of the method: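 Twenty-four hours after chemical dosing of transiently transfected HepG2 cells, isolated RNA was converted to cDNA, reporter sequences amplified and 6-FAM-labelled, then HpaI-digested and analysed by capillary electrophoresis. Signal increase against DMSO was fitted.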

Sequence of Peroxisome proliferator-activated receptor gamma (Homo sapiens) (P37231 whole entry, looked up): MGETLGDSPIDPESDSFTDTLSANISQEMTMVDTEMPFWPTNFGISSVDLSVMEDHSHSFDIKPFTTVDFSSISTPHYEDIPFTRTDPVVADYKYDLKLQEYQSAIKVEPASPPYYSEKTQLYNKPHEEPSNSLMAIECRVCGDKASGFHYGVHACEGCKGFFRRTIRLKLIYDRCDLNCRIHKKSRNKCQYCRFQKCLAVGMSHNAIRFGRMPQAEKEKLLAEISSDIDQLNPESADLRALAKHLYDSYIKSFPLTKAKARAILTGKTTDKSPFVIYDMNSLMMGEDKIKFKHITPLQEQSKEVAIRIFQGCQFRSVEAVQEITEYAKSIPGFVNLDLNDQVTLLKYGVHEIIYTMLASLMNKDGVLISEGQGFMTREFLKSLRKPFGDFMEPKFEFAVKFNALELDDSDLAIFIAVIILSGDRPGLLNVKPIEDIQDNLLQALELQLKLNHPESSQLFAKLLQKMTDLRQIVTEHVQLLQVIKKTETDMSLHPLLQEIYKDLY

outcome, inactive:
CC1(C)S[C@@H]2[C@H](NC(=O)[C@H](N)c3ccccc3)C(=O)N2[C@H]1C(=O)O
Cc1cc(C)c(S(=O)(=O)O)cc1N=Nc1cc(S(=O)(=O)O)c2ccccc2c1O
c1cc(N(CC2CO2)CC2CO2)ccc1Cc1ccc(N(CC2CO2)CC2CO2)cc1 (configuration not stated)
CCCCCCCCCCC1CO1 (configuration not stated)
O=[N+]([O-])c1ccc2nc[nH]c2c1
C[Si](C)(C)O[Si](C)(C)O[Si](C)(C)C
Cc1cc(O)cc(C)c1Cl
CC1=C(CC=O)C(C)(C)CCC1
Cc1cccnc1
OCCOCCOCCOCCOCCO
CC(C)CC(=O)CC(C)CC(C)C (configuration not stated)
CCCOCCC
CN(C)CCCN1c2ccccc2CCc2ccc(Cl)cc21
COCCCN
CC(=O)c1nccs1
OCCN(CCO)c1cccc(Cl)c1

AC50, active:
CCCc1c(OCCCCc2nn[nH]n2)ccc(C(C)=O)c1O 5.65 µM
CC(C)n1c(/C=C/[C@@H](O)C[C@@H](O)CC(=O)O)c(-c2ccc(F)cc2)c2ccccc21 5.07 µM
CC/C=C\CC1=C(C)CCC1=O 23.9 µM
